Measurements published in the supplement of paper PMC11732987, “Enantioselective OTUD7B fragment discovery through chemoproteomics screening and high-throughput optimisation” (Communications Chemistry, 2025).

Key:
Assay in all cases: log2 ratio of Biotin-Ahx-Ub-VS probe labelling (fragment/DMSO); higher = less target engagement (more negative = stronger competition), active = hit call of the paper (q ≤ 0.05, log2 ratio ≤ -1)
Details in all cases: compound concentration: 200 uM; treatment time: 3 h
[1] = biological target: T1, USP19 (UniProt O94966)
T1 sequence (whole entry): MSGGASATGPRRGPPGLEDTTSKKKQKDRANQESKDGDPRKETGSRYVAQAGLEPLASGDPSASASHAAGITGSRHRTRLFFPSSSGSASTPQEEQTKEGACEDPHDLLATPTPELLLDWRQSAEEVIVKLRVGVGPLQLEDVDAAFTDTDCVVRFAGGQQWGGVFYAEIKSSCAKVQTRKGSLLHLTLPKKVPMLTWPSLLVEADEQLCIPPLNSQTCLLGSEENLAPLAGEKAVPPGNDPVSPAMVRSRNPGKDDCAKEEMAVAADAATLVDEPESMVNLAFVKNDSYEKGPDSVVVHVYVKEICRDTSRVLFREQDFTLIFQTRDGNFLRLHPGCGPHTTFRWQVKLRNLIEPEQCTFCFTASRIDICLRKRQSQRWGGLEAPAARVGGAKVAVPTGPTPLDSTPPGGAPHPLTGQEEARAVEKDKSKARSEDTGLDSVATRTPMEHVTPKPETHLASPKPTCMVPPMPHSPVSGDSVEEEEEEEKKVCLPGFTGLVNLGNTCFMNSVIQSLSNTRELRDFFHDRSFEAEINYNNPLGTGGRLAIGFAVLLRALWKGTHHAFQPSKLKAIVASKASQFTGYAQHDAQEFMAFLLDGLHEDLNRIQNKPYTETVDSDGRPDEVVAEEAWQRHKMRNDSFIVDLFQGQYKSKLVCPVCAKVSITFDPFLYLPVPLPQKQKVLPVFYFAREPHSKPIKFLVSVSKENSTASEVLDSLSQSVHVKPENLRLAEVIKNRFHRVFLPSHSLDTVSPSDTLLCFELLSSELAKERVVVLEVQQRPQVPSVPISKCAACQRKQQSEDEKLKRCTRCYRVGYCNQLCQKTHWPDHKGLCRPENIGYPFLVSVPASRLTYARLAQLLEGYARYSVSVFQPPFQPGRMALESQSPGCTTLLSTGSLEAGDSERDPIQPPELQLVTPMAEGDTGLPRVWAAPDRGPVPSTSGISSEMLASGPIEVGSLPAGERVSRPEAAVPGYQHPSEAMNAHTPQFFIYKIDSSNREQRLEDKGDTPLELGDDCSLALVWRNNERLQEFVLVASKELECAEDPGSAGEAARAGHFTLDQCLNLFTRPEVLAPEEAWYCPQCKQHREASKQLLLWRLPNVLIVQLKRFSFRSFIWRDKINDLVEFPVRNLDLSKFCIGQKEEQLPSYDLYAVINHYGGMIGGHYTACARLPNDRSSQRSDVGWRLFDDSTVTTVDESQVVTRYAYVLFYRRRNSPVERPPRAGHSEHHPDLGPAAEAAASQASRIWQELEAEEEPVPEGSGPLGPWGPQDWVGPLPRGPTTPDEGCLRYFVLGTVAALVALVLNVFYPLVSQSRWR
Method in brief: (§1)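 HEK293T lysate, 495 µg per sample in Tris/CHAPS/IGEPAL buffer with protease inhibitors, was treated in triplicate with fragment at 200 µM or vehicle for 3 h and then with Biotin-Ahx-Ub-VS at 0.5 µM final for 1 h. Labelled DUBs were NeutrAvidin-enriched, digested with LysC and trypsin, and run by diaPASEF LC-MS/MS. Spectronaut label-free quantities were global-median-normalised, and values are average log2 fragment/vehicle ratios by unpaired t-test on proteins with ≥2 unique peptides.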

[2] = biological target: USP24 (UniProt Q9UPU5)
Method in brief: as §1

[3] = biological target: T2, USP25 (UniProt Q9UHP3)
T2 sequence (whole entry): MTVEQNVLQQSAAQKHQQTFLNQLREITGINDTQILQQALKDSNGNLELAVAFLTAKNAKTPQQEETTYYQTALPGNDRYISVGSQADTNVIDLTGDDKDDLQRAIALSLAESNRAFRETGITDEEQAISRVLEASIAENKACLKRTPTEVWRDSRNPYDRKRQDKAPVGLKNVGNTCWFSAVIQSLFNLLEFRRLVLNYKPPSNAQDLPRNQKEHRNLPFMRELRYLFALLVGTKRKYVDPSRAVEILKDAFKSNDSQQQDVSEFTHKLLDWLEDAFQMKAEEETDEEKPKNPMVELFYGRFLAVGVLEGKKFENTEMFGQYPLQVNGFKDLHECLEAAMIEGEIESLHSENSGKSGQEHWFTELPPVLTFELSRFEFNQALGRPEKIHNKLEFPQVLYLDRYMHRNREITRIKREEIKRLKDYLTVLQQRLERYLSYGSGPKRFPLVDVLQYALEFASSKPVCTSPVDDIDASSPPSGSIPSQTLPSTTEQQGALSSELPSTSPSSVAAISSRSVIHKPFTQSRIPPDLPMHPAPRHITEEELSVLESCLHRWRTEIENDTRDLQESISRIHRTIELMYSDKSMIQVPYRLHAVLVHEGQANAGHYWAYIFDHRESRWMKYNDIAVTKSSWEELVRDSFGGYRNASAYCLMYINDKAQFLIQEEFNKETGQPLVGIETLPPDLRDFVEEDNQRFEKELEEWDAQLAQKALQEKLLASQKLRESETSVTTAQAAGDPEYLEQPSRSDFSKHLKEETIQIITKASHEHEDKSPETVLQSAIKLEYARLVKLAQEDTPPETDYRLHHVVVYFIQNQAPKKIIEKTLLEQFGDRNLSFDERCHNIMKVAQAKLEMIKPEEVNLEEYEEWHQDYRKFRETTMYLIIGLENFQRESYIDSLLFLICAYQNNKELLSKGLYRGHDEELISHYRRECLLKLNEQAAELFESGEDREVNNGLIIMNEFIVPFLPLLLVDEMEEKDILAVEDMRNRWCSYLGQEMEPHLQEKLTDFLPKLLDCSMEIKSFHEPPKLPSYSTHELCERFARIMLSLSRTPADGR
Method in brief: as §1

[4] = biological target: T3, USP28 (UniProt Q96RU2)
T3 sequence (whole entry): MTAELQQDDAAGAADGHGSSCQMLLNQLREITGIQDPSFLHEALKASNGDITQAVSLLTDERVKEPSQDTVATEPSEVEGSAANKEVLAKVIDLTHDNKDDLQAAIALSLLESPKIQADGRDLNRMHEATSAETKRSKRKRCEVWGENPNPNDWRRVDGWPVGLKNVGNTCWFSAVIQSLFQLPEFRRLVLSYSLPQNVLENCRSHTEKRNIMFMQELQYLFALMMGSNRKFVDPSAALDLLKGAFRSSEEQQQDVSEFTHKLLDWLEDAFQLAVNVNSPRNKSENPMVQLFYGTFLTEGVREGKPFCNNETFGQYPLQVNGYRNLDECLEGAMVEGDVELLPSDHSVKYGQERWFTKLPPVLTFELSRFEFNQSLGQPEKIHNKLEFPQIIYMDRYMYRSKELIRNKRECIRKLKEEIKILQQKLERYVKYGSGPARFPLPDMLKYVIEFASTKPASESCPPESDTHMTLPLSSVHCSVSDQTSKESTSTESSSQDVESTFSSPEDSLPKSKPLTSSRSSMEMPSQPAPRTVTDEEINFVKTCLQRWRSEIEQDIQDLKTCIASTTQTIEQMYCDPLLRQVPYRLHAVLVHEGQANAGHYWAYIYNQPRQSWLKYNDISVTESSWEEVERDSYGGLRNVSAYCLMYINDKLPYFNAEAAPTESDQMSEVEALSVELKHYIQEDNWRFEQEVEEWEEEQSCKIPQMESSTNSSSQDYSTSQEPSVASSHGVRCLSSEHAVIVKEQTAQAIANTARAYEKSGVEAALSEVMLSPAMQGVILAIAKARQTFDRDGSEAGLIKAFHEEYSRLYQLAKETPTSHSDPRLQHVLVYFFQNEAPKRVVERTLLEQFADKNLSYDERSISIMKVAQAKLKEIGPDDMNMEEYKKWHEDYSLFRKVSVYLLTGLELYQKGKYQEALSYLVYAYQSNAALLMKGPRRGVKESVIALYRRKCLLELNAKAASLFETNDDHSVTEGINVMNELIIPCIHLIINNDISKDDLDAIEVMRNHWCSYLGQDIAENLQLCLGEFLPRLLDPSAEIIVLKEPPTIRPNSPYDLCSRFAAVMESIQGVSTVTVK
Method in brief: as §1

Measured: log2 ratio of Biotin-Ahx-Ub-VS probe labelling

USP24, sequence (Q9UPU5 whole entry): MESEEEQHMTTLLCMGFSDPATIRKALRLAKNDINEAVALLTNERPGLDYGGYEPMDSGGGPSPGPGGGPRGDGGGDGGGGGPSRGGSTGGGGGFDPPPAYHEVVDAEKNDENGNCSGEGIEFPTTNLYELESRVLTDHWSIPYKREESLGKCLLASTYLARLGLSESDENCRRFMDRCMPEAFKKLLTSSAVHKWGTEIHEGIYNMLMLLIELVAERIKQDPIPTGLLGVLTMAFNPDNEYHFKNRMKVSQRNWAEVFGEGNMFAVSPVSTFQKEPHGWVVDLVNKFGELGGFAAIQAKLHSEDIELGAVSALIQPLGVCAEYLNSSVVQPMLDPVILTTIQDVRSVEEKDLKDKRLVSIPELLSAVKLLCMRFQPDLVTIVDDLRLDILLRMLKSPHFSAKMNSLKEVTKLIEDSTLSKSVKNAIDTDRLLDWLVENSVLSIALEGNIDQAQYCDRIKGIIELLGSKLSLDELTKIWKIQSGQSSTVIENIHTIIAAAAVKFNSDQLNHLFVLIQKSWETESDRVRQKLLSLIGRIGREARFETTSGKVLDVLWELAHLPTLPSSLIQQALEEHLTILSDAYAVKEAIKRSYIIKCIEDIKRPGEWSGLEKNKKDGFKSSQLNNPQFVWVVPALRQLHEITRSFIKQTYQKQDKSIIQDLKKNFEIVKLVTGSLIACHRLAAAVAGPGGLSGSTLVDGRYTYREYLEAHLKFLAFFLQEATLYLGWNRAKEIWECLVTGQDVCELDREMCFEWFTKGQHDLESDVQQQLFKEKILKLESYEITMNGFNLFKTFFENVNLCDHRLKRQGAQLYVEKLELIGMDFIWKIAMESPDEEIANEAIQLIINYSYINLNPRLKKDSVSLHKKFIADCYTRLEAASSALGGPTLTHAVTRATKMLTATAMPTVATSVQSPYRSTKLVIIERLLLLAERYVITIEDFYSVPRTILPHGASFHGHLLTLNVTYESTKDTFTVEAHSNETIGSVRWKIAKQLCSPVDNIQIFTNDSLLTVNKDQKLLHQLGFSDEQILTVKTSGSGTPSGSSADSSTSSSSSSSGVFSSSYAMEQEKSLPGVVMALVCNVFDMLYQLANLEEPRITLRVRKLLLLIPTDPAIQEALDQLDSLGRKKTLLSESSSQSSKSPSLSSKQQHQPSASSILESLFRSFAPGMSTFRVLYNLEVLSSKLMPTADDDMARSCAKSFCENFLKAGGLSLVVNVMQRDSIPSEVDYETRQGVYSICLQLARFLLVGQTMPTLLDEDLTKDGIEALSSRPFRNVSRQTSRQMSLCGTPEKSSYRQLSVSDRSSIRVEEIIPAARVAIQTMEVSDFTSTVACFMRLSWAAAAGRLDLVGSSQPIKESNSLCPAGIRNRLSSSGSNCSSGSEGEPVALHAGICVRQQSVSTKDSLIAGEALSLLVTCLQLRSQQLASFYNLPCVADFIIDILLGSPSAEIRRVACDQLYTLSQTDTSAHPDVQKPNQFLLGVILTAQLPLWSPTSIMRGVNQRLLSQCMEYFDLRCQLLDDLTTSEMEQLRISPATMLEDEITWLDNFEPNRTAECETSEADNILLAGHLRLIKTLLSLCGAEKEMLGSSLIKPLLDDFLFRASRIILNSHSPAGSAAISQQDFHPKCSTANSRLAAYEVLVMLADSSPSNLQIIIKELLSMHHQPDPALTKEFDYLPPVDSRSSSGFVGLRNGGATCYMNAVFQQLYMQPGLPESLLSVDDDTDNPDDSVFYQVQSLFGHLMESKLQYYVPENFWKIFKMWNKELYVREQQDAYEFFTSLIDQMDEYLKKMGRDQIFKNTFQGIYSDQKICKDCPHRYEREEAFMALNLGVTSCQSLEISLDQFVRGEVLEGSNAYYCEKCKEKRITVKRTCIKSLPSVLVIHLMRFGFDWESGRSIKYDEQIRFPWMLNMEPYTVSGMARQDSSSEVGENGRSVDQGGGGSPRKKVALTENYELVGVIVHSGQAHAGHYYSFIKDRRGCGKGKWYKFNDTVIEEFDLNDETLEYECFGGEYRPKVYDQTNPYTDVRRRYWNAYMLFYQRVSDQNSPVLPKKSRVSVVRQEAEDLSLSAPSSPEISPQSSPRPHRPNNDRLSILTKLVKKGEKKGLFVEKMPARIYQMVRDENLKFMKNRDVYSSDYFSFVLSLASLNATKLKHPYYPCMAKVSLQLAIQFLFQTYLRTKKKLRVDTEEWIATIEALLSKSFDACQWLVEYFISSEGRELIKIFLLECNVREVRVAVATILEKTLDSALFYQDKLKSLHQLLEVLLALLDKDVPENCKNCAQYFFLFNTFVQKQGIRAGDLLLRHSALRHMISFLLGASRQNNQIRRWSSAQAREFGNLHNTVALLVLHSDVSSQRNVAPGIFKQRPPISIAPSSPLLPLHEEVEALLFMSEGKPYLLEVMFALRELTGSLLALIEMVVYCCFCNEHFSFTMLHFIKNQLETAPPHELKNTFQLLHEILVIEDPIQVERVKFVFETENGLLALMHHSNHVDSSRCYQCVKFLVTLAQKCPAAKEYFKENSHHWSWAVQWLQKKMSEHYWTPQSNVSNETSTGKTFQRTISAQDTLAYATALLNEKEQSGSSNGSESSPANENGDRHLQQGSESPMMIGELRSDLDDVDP

Cc1ncc2c(n1)CCN(C(=O)CCl)C2
inactive: [1] -0.479 | [2] -0.198 | [3] -0.361 | [4] -0.688
